This excerpt belongs to a sample that is enriched for hits.
Dicer processing – human Dicer pre-microRNA cleavage inhibition; Q9UPY3; cat-ELCCA pre-miR-21 Dicer processing, chemiluminescence; stronger effect = higher value; z-score at 25 µM; hit rate 6% among 47,000; in the data active = z-score above about 3, passing the limit was not always enough;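 also: plate controls were vehicle for no effect and no enzyme for full effect; higher signal means more uncleaved substrate so more Dicer inhibition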
* = called active by the depositor.

SMILES	Dicer processing
Cc1ccc(C)n1-c1cc([N+](=O)[O-])ccc1-n1ccnc1	0.09
CSc1nc2ccccc2n1CCOc1ccc(Cl)cc1	0.23
NC(=O)C1CCN(C(=O)N2c3ccccc3Sc3ccccc32)CC1	2.17
CCc1nc2cc(C)c(C)cc2nc1CC	-1.11
N/C(=N\OC(=O)N1CCOCC1)c1cccc(C(F)(F)F)c1	-0.49
CCOC(=O)CSc1nc(SCC(=O)OCC)c2c3c(sc2n1)CCC3	2.88
O=C(CSc1nc2ccccc2nc1N1CCOCC1)Nc1ccccc1F	1.72
Cc1cccc(-n2ncc3c2ncn2c(COc4c(C)cccc4C)nnc32)c1	-0.17
Cc1c(C#N)c(Sc2ccccc2N)nc2ccccc12	-1.77
O=C(CSc1ncn[nH]1)c1ccc(O)cc1O	-0.31
Cc1ccc(C2c3c(oc4ccc(C)cc4c3=O)C(=O)N2c2nc(C)c(C)s2)cc1 (configuration not stated)	-0.17
NN/C(N)=N/C(N)=Nc1cccc(F)c1	0.85
COc1ccc(C2C3CCc4ccccc4C3=NN2CCOC(=O)C2CC2)cc1 (configuration not stated)	4.84*
CSc1cccc(-n2c(CCc3ccc(O)cc3)n[nH]c2=S)c1	-0.47
COc1ccccc1C1CCN(Cc2ccc(Cl)cc2Cl)CC1	-0.25
CCCCCc1cnc(-c2ccc(C#N)cc2)nc1	-0.08
Cc1cccn2cc(-c3ccccc3Cl)nc12	0.28
CC1=C(C(=O)OC(C)C)C(c2cccc(OCc3ccccc3)c2)n2ncnc2N1 (configuration not stated)	0.32
Cc1ccc(S(=O)(=O)N(C(=O)c2cccnc2)c2ccc3oc(=O)sc3c2)cc1	4.97*
Cn1cc(Br)c(NC(=O)CSc2cc(C(F)(F)F)cc(C(F)(F)F)c2)n1	-5.16
N/C(=N\OC(=O)Nc1cccc(Cl)c1)c1nccnc1Sc1ccc(Cl)cc1	1.64
CCc1nnc(-c2cccc([N+](=O)[O-])c2)o1	-0.21
Cc1ccc(-c2nc3cc(Cl)ccc3o2)cc1NC(=O)c1ccc([N+](=O)[O-])o1	0.65
COC(=O)C1=C(C)Nc2c(c(=O)n(C)c(=O)n2C)C1c1ccc(Br)cc1 (configuration not stated)	3.4*
COc1cccc(C2Nc3c(C)cccc3-c3cc(C)nn32)c1O (configuration not stated)	4.94*
SMILES	Dicer processing
Cc1ccc(Cn2c(NCCN(C)C)nc3c2c(=O)[nH]c(=O)n3C)cc1	-1.41
Clc1ccccc1CSc1cc(-c2ccccc2)nc2ncnn12	-2.61
O=C(O)C1C2CCC(O2)C1C(=O)N1CCN(c2ccc(F)cc2)CC1 (configuration not stated)	0.24
O=C(O)Cn1c2ccccc2c2nc3ccccc3nc21	-1.6
Cc1cc2n(n1)C(c1ccc(O)c(O)c1)Nc1ccccc1-2 (configuration not stated)	6.61*
Cc1cc(C)n2nc(C)c(-c3ccc(Cl)cc3)c2n1	1.86
CC(C)S(=O)(=O)c1nnn(-c2cc(Cl)cc(Cl)c2)c1N	-1.45
Cc1cc(OCc2nc(-c3ccccn3)no2)ccc1Cl	-0.81
Cc1ccc(Cn2nc3n(c2=O)-c2ccccc2OC3)cc1	-1.57
COc1ccc(C2C3=C(CC(C)(C)CC3=O)Nc3ncnn32)cc1 (configuration not stated)	1.42
Cc1cc(Nc2ccc(N(C)C)cc2)c2cccc(C)c2n1	1.64
C=CCSc1nnc(-c2ccc(C(F)(F)F)nc2C)o1	-0.21
Cc1cc(C)cc(OCCCCc2c(C)n[nH]c2C)c1	-0.87
CNS(=O)(=O)c1cc(-c2nnc(Nc3ccc4c(c3)OCO4)c3ccccc23)ccc1C	4.83*
CC(C)NC(=O)NNc1c(Cl)cccc1Cl	-0.42
COC(=O)c1ccc(OCC(O)Cn2c(C)[n+](C)c3ccccc32)cc1 (configuration not stated)	0.87
Cn1c(=O)n(CC(=O)O)c(=O)c2c1nc1n2CCCN1c1ccc(Oc2ccccc2)cc1	-2.14
CCCCOC(=O)CCc1nc2ccccc2[nH]c1=O	0.6
CCN(CC)c1cnn(-c2c(Cl)cc(C(F)(F)F)cc2Cl)c(=O)c1Cl	-1.2
COCCNC(=O)c1cnn2c1NC(c1ccc(Br)cc1)CC2C(F)(F)F (configuration not stated)	4.28*
O=C(O)c1ccc(N2C(=O)CC(Cc3ccc(Cl)cc3)C2=O)cc1 (configuration not stated)	0.2
Cc1ccc(S(=O)(=O)N/N=C/c2ccc3ccccc3c2O)cc1	3.25*
N#C/C(=C\Nc1cc(C(F)(F)F)cc(C(F)(F)F)c1)S(=O)(=O)c1cccs1	-0.3
COC(=O)CSCc1n[nH]c(=O)c2ccccc12	-0.76
O=C(Nc1ccc(N2CCOCC2)cc1)c1ccc(-n2cccn2)cc1	-0.65
Clc1ccc(/C=N/N2CCOCC2)cc1	1.24
O=C(CSc1nc2ccccc2nc1N1CCOCC1)N1CCN(c2ccc(F)cc2)CC1	3.87*
COc1ccc2ccccc2c1C(O)c1nccn1C (configuration not stated)	-3.59
CCOC(=O)c1nnn(-c2nonc2N)c1CN(CC)c1ccccc1	5.07*
CCC(C)NC(=O)c1cc2n(n1)C(C(F)(F)F)CC(c1ccc3c(c1)OCO3)N2 (configuration not stated)	2.52
